Results published in the supplement of paper PMC3545927.
This is one part of the list. No count for the full screen is at hand.

Molecular target: furin, P09958
Assay: furin cleavage Z-score vs untreated control; higher = more cleavage, active = 3.5 or more, inactive = 1 or less, 8 variable residues between constant flanks
Method in brief: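 The cleavage Z-score was derived for purified furin acting on 8-mer peptides held on magnetic beads and fused to a cDNA oligonucleotide. Digests lasted 7.5, 15 or 30 min at 1:10 enzyme:substrate in 50 mM HEPES pH 7.5 with CaCl2 and NaCl. Sequencing counts of released DNA, log-transformed against furin-free reactions, were lowess-adjusted and scaled by median absolute deviation.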

Sequence of furin, P09958 (P09958 whole entry): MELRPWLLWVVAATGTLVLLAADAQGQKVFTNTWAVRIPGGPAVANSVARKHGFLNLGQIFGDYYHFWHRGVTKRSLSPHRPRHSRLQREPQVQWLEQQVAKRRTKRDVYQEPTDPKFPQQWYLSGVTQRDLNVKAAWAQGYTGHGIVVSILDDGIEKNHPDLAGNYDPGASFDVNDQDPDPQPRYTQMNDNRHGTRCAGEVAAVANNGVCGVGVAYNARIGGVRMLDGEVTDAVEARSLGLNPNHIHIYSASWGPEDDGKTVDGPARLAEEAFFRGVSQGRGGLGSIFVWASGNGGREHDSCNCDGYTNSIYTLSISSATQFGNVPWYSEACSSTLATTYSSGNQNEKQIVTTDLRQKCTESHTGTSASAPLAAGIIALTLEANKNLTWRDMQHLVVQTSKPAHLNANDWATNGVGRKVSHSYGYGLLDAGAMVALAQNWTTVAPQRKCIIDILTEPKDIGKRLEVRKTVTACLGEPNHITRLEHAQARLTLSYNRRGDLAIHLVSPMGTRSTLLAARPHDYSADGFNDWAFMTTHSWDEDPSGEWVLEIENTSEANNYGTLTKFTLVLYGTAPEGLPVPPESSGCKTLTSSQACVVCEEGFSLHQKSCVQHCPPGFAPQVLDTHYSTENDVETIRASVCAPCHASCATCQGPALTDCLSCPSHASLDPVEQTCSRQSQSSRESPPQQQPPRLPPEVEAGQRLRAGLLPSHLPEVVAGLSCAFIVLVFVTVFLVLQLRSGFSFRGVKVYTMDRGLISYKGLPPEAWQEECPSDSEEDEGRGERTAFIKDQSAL

| Sequence | furin cleavage Z-score (7.5 min) | furin cleavage Z-score (15 min) | furin cleavage Z-score (30 min) |
| --- | --- | --- | --- |
| CASGKPAIIPAGNASASA [HC1005] | -1.38 (inactive) | -0.473 (inactive) | 0.121 (inactive) |
| CATTPCSCSWAGNASASA [HC1900] | -1.59 (inactive) | -2.52 (inactive) | -0.421 (inactive) |
| CARNTRSDEDAGNASASA [FS-3014] | -1.02 (inactive) | -0.114 (inactive) | -1.53 (inactive) |
| CATTPCSGFWAGNASASA [HC1907] | -1.56 (inactive) | -0.535 (inactive) | -0.967 (inactive) |
| CARHTPVNSWAGNASASA [HC1571] | 1.44 | 0.608 (inactive) | 0.598 (inactive) |
| CARHTRSIFWAGNASASA [FS-2147] | 4.67 (active) | 4.45 (active) | 7.05 (active) |
| CARGRRKDDYAGNASASA [FS-2417] | 0.188 (inactive) | -0.41 (inactive) | 0.301 (inactive) |
| CARIIRSSEDAGNASASA [FS-2950] | 3.85 (active) | 3.61 (active) | 5.54 (active) |
| CARHTRSAEDAGNASASA [FS-2681] | 11.3 (active) | 11.4 (active) | 9.18 (active) |
| CARHTRSYDYAGNASASA [FS-1897] | 1.79 | 2.03 | 4.9 (active) |
| CARSIRDAEDAGNASASA [FS-2805] | 0.647 (inactive) | 0.756 (inactive) | 1.52 |
| CAGHTVSGFVAGNASASA [HC357] | 1.57 | -0.476 (inactive) | -0.897 (inactive) |
| CARGDRFSEDAGNASASA [FS-2931] | -1.45 (inactive) | -0.738 (inactive) | -1.76 (inactive) |
| CATRPCSGSWAGNASASA [HC1853] | -0.899 (inactive) | -0.615 (inactive) | -0.153 (inactive) |
| CADAHFLSQTAGNASASA [HC945] | 0.613 (inactive) | 1.42 | 0.711 (inactive) |
| CATTNCSGSWAGNASASA [HC1881] | -0.528 (inactive) | -0.292 (inactive) | 0.376 (inactive) |
| CAEEVVCCSMAGNASASA [HC2132] | 0.374 (inactive) | 0.297 (inactive) | -0.621 (inactive) |
| CAYHSVSHARAGNASASA [HC1651] | -1.35 (inactive) | -2.06 (inactive) | 0.0597 (inactive) |
| CAMEECSQHEAGNASASA [HC1772] | 1.5 | -1.3 (inactive) | 0.318 (inactive) |
| CAAGAHWGVLAGNASASA [HC335] | -0.197 (inactive) | -0.687 (inactive) | 0.539 (inactive) |
| CADMEVVTSTAGNASASA [HC2286] | 0.448 (inactive) | -0.986 (inactive) | 0.706 (inactive) |
| CATTPCSGSEAGNASASA [HC1932] | -1.03 (inactive) | -0.656 (inactive) | -0.208 (inactive) |
| CAKKSRLRRRAGNASASA [FS-1131] | 0.949 (inactive) | 0.557 (inactive) | 0.0179 (inactive) |
| CAVRKRLRRRAGNASASA [FS-106] | 5.39 (active) | 6.32 (active) | 5.13 (active) |

| Sequence | furin cleavage Z-score (7.5 min) | furin cleavage Z-score (15 min) | furin cleavage Z-score (30 min) |
| --- | --- | --- | --- |
| CAPAHRHRRRAGNASASA [FS-1040] | 8.92 (active) | 11.7 (active) | 8.95 (active) |
| CACNHRNRRRAGNASASA [FS-1624] | 5.53 (active) | 5.63 (active) | 6.25 (active) |
| CAFGRRLRRRAGNASASA [FS-1124] | 3.43 | 6.37 (active) | 4.4 (active) |
| CASTPCSAHCAGNASASA [HC2580] | 0.205 (inactive) | 1.68 | 0.424 (inactive) |
| CAIEECSQHLAGNASASA [HC1664] | 0.463 (inactive) | 0.93 (inactive) | 0.504 (inactive) |
| CAEVVTSWWVAGNASASA [HC2208] | -0.678 (inactive) | 0.21 (inactive) | -0.507 (inactive) |
| CAQHYRKKRWAGNASASA [FS-370] | 7.9 (active) | 8.78 (active) | 9.04 (active) |
| CAKIARHYRWAGNASASA [FS-1634] | 0.349 (inactive) | 0.374 (inactive) | 2.69 |
| CALIDRFKRWAGNASASA [FS-270] | 8.5 (active) | 9.49 (active) | 10.6 (active) |
| CALCGRYKRWAGNASASA [FS-49] | 9.62 (active) | 12 (active) | 10.7 (active) |
| CALINTNGSWAGNASASA [HC367] | 1.08 | -2.18 (inactive) | 0.0661 (inactive) |
| CAKEECSQHLAGNASASA [HC1674] | 0.0836 (inactive) | -0.555 (inactive) | 1.98 |
| CARYKRPGLPAGNASASA [FS-2849] | -0.56 (inactive) | 0.396 (inactive) | 1.9 |
| CALETFWAKHAGNASASA [HC1039] | -0.932 (inactive) | -0.375 (inactive) | 0.0766 (inactive) |
| CARYKRWRKHAGNASASA [FS-2112] | 4.44 (active) | 6.03 (active) | 5.36 (active) |
| CARYKRHFKLAGNASASA [FS-2848] | 1.05 | 2.24 | 5.27 (active) |
| CATMPCSGSWAGNASASA [HC1846] | -0.28 (inactive) | -1.3 (inactive) | -0.468 (inactive) |
| CARARRPHFDAGNASASA [FS-1848] | -1.25 (inactive) | -0.201 (inactive) | 0.259 (inactive) |
| CARARRFSGLAGNASASA [FS-1683] | -0.486 (inactive) | -0.258 (inactive) | 0.853 (inactive) |
| CARARRFCRDAGNASASA [FS-2547] | 11.3 (active) | 11.2 (active) | 8.57 (active) |
| CARARRHAADAGNASASA [FS-2648] | 12.4 (active) | 14.4 (active) | 8.89 (active) |
| CAGCGRICRDAGNASASA [FS-1455] | 1.57 | 3.73 (active) | 3.06 |
| CARARRFAQIAGNASASA [FS-2644] | 1.75 | 2.84 | 5.09 (active) |
